Drawing on PubChem BioAssay AID1508600 (Functional Genomics Laboratory (NCATS/FGL), 2020), this text covers z-score for 69 sequences.

Out of some 53,000 sequences screened, about 3,700 (7%) were called active.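 How the source made its calls: active means gene knockdowns whose robust z-score for IL-1 alpha signal is at least 2 or at most -2, so actives lie on both sides; inactive means the rest.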 Many of the other results were omitted from the sample, so actives are more common in it than they were.

The experiment is described as follows: Components of the Cytosolic LPS Sensing Pathway: Gene Identification via Genome-wide siRNA Screen.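 Further: robust z of the log signal after scaling to non-targeting control siRNA wells of the plate.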 The following applies: RAW264.7 macrophages, IL-1a HTRF, actives lie on both sides, screened at 100 nM (by protocol), cells primed 5 h with Pam3CSK4 first. The essentials: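 Knockdown: 100 nM siRNA, 48h, RAW264.7. Stimulation: Pam3CSK4 5 h, then LipidA via TransIT-TKO 24 h. Output: supernatant IL-1a HTRF, negative-control-normalized, log robust z-score; viability by CellTiter-Glo.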
In general terms: TR-FRET usually uses a lanthanide donor and a delayed reading to cut background.
For the sequence GGAAGAGAAAGCAAAGUCATT against Ddx19a, the z-score is -0.43 (inactive). Consider GGAACACCAUCAUCAGUCATT against Ephb2, for which the z-score was -0.448 (inactive).

Turning to GGUAAUUCAGUCUUAUACATT against Pcdhb21, the z-score is 3.2 (active).

Take GGAGGAAGAACUGUCUUUGTT against Wasf1: the z-score is 0.221 (inactive). To GCCUUGAUCCUACUGUAACTT against Amigo3 belongs 2.12 (active).

As for GGAGACGGAGCUGUUAGAUTT against Plcb1, the z-score was -0.104 (inactive). To GGUUUUGGCGGAUACUAAGTT against Plin3 belongs -0.24 (inactive). As to GCAGGUACUGCGCUAUUAUTT against Atp13a2, the z-score is -0.766 (inactive). Regarding CCCAAGCAAUUACAGUACUTT against Olfr263, the z-score is -0.543 (inactive).

Consider CCAAUUGUGAGAAGAGUGUTT against Cog7, for which the z-score is -0.46 (inactive).

In the case of GCUUUCUGGGUAACAUAGGTT against Ubqln3, the z-score was -1.46 (inactive). To GGAACGUGGAUCUUUUUAUTT against Wiz belongs 2.42 (active); to CGAGAGUCUAACCAAGUACTT against Arhgdib, -1.89 (inactive); to GGACUACCACAGCCUCUUCTT against Pxn, 0.173 (inactive). To CCUCAAGGAACUGAAUGCCTT against Olfr1320 belongs 0.0261 (inactive); to CCGAUUUCCACAUCUGUCATT against Fam104a, -2.45 (active); to GGCCUUGAAAUCGUUUUUUTT against Tceal8, 0.534 (inactive). With GGCCACCGUUCAAAAAAUUTT against Dctn5 the figure was -0.226 (inactive); with GGCUUAUGUCACCAACUUGTT against Pxdc1, -0.533 (inactive); with GGUUCUCGUGUGGCACACUTT against B3gat2, 0.126 (inactive). For GGGCCUAUCUGAAAGUUUATT against Nrm, the z-score is -0.262 (inactive). To GGUCUGGAGACUUUCAGUCTT against Hexa belongs 0.521 (inactive); to CGGUUCCAACCUUGAAAAATT against H1f10, -0.676 (inactive). With GCGUGAUUGACAACUGGUUTT against Cphx1 the figure was 0.236 (inactive); with GCUUUUACCGUUACGUCUUTT against Uggt1, 2.18 (active); with GCUGGCUUUAAAAAUAUCUTT against Nt5dc3, 0.174 (inactive).

With GGGUGAAUUUUGUUUUUGUTT against Kcnj14, the z-score was 3.05 (active). To GGGAGUUCCAAUCAUUCUUTT against 2200002J24Rik belongs 0.667 (inactive); to GGUGCUUCUCUAAGAUAAUTT against Ddias, 0.776 (inactive); to GGAAAGGAGUCUGCCAGCUTT against Tef, -1.29 (inactive). To GGUGUCAUCCCUGAAAGAGTT against Tert belongs 0.0314 (inactive).

For the sequence CGGUUAGUCUGUCAGUAUCTT against Xrcc3, the z-score is 0.488 (inactive).

With CCAGUUGUCUAGACCUGCATT against Ptbp1, the z-score is -0.301 (inactive). Turning to GCUUGGCCGUGAUUGUUGCTT against Fndc10, the z-score is 2.35 (active). With GGCUCUGUUCUCCACAUUGTT against Phf5a the figure was -1.6 (inactive); with GGAAGAAAUGGACCAGCUGTT against Hgh1, -0.416 (inactive); with GGGCAAGGUGUAUUGUCAATT against D830050J10Rik, -0.00921 (inactive).

For the sequence CGAUGCUAGAGAUUAAUCATT against Rdh10, the z-score is -0.0597 (inactive). To GGCUUAAGUAUUUUUCUGATT against Aktip belongs -0.269 (inactive); to GGUAUAGCUACCAUUUUUCTT against Ggct, -1.05 (inactive).

Take GCGUGCUUAUGAACAUAGUTT against Spen: the z-score is 2.02 (active). To GCACCAUCGACUAAUCAAATT against 1700029J07Rik belongs 1.12 (inactive); to GGUUCCUAUACCCAACGGUTT against Mrgpra7, -1.07 (inactive). To GGACAGCUCUCUCCAUACATT against Tlr9 belongs 0.653 (inactive); to “GGUUCAGAUCCACAGCCAGTT against Asic2”, -2.12 (active). To CCAAAUGUAACUGGUGUAATT against Aif1l belongs -0.69 (inactive); to “GGUUUACCAGGAAAAUUGATT against Txnrd3”, -1.09 (inactive); to GGGCUGCUGCUUAGCAAUCTT against Egln3, -0.0783 (inactive). Take “GGAAAAUUGGACCAAUUUCTT against Ric3”: the z-score was -0.339 (inactive).

For GGAAUUCAAUCAGUUUGCUTT against Dysf, the z-score was 1.06 (inactive). To GAGAAACCUGCCUCAUCUCTT against Spata3 belongs -0.0842 (inactive).

With GGUUUGUCAAUGAUACUAATT against Adam17, the z-score was 2.49 (active). To GGCAGAGAAUCAGCUCCUUTT against Il16 belongs 0.377 (inactive); to GGAGUUCAUUGAUCAUUCUTT against Ndufb5, 2.21 (active). With CCUGCAUUUACUCAACUUGTT against Snrpe the figure was -1.74 (inactive); with GCCAAGAAUAGCAUUACUGTT against Abraxas1, -2.45 (active). Turning to GCACCUUGUCAACCAUUACTT against Kctd7, the z-score was 0.842 (inactive). Turning to GGAACUAUAUACGAUGAUGTT against Usp8, the z-score is -0.316 (inactive). As to CCAUCAUGCCCUGUUUGCATT against Cdc42ep3, the z-score is 0.393 (inactive). With GCGCAUCUAUGAAAAAACATT against Cerk the figure was -0.471 (inactive). With CGGACACACUUUGUUAUUATT against 4833420G17Rik the figure was 0.198 (inactive); with “GGCUCCAAGUCUACACAACTT against Dnajc6”, 2.82 (active). With CGCAGUUAUAUUCCACCACTT against Slain1 the figure was -0.317 (inactive); with GGAAAAGGUGACCUGUCUCTT against Slc44a1, -1.77 (inactive); with GGAUGAGAGUCCACAGCAATT against Lpar3, -1.26 (inactive). On to “GCAUAAAGCAGUCAUGCUUTT against Gskip”, for which the z-score was -0.989 (inactive). With “GCAAGAAGCCUGCCAAUAUTT against Etd”, the z-score was 2.05 (active). With CCAUUGAGAUCAGCGACAUTT against Abtb2 the figure was -0.748 (inactive); with GGACCUACAUAACAAGCUUTT against Thnsl2, 1.83 (inactive).
